Laboratory results from PubChem BioAssay AID1159580 (chemical genetic matrix, 2015).
Among all 5,500 compounds or so, about 2,000 (36%) were called active. Another 18% or so got no clear call; they are omitted. Rule as the data show it: active = normalized growth mostly below about 0.91 (no sharp cut-off); inconclusive = no clear call, values can overlap the other calls; inactive = mostly above about 0.92. This is one part of the list.

Assay: chemical genetic growth profiling, strain panel (AID 1159580);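 also: tested at 20 µM; growth read once vehicle control cultures reached saturation at 30 °C; 1 = growth at the plate median or of vehicle wells; lower values mean less growth of the strain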
Conditions: S. cerevisiae deletion strains, growth OD

Measured: normalized growth

CC(=O)c1c(O)cc(O)cc1O
inactive: locus YAL021C, strain ccr4, stronger effect = lower value 1.04 | locus YAL026C, strain drs2, stronger effect = lower value 0.987 | locus YAL030W, strain snc1, stronger effect = lower value 0.981 | locus YBL061C, strain skt5, stronger effect = lower value 0.985 | locus YBR009C, strain hhf1, stronger effect = lower value 1.02 | locus YBR023C, strain chs3, stronger effect = lower value 0.995 | locus YBR171W, strain sec66, stronger effect = lower value 0.964 | locus YBR231C, strain swc5, stronger effect = lower value 0.947 | locus YBR279W, strain paf1, stronger effect = lower value 0.991 | locus YCL011C, strain gbp2, stronger effect = lower value 0.978 | locus YCL016C, strain dcc1, stronger effect = lower value 1.03 | locus YCL061C, strain MRC1, stronger effect = lower value 1 | locus YCL069W, strain vba3, stronger effect = lower value 0.949 | locus YCR088W, strain abp1, stronger effect = lower value 0.967 | locus YDL005C, strain med2, stronger effect = lower value 0.97 | locus YDL040C, strain nat1, stronger effect = lower value 0.973 | locus YDR001C, strain nth1, stronger effect = lower value 0.981 | locus YDR069C, strain doa4, stronger effect = lower value 0.937 | locus YDR137W, strain rgp1, stronger effect = lower value 1.01 | locus YDR159W, strain sac3, stronger effect = lower value 0.967 | locus YDR195W, strain ref2 0.914 | locus YDR297W, strain sur2, stronger effect = lower value 0.982 | locus YDR334W, strain swr1, stronger effect = lower value 0.96 | locus YDR335W, strain msn5, stronger effect = lower value 0.973 | locus YDR392W, strain spt3, stronger effect = lower value 0.952 | locus YEL003W, strain gim4, stronger effect = lower value 0.979 | locus YEL037C, strain rad23, stronger effect = lower value 0.974 | locus YEL061C, strain CIN8 (second series), stronger effect = lower value 0.961 | locus YER015W, strain faa2, stronger effect = lower value 0.988 | locus YER016W, strain bim1, stronger effect = lower value 0.972 | locus YER111C, strain swi4, stronger effect = lower value 0.975 | locus YER155C, strain BEM2 (second series), stronger effect = lower value 0.969 | locus YFR010W, strain ubp6, stronger effect = lower value 0.948 | locus YGL167C, strain pmr1, stronger effect = lower value 0.992 | locus YGL173C, strain kem1, stronger effect = lower value 0.993 | locus YGL227W, strain vid30, stronger effect = lower value 0.968 | locus YGL240W, strain doc1, stronger effect = lower value 0.981 | locus YGL253W, strain hxk2, stronger effect = lower value 0.938 | locus YHR013C, strain ard1, stronger effect = lower value 0.985 | locus YHR027C, strain rpn1, stronger effect = lower value 0.997 | locus YHR030C, strain SLT2, stronger effect = lower value 0.986 | locus YHR079C, strain IRE1, stronger effect = lower value 0.974 | locus YHR142W, strain chs7, stronger effect = lower value 0.988 | locus YJL092W, strain hpr5, stronger effect = lower value 0.978 | locus YJL095W, strain BCK1 (second series), stronger effect = lower value 0.981 | locus YJL095W, strain BCK1, stronger effect = lower value 0.992 | locus YJL115W, strain asf1, stronger effect = lower value 0.999 | locus YJL129C, strain trk1, stronger effect = lower value 0.977 | locus YJL154C, strain vps35, stronger effect = lower value 0.973 | locus YJL164C, strain tpk1, stronger effect = lower value 1.02 | locus YJL166W, strain qcr8, stronger effect = lower value 0.989 | locus YJL187C, strain SWE1, stronger effect = lower value 0.99 | locus YJR066W, strain TOR1, stronger effect = lower value 0.952 | locus YKL160W, strain elf1, stronger effect = lower value 1.03 | locus YKR026C, strain gcn3, stronger effect = lower value 0.948 | locus YKR091W, strain srl3, stronger effect = lower value 0.988 | locus YLL001W, strain dnm1, stronger effect = lower value 0.978 | locus YLL026W, stronger effect = lower value 0.998 | locus YLL041C, strain sdh2, stronger effect = lower value 0.983 | locus YLR027C, strain aat2, stronger effect = lower value 0.993 | locus YLR113W, strain HOG1, stronger effect = lower value 0.97 | locus YLR221C, strain rsa3, stronger effect = lower value 0.955 | locus YLR258W, strain gsy2, stronger effect = lower value 0.989 | locus YLR262C, strain YPT6 (second series), stronger effect = lower value 1.06 | locus YLR320W, strain mms22, stronger effect = lower value 0.978 | locus YLR342W, strain FKS1, stronger effect = lower value 0.978 | locus YLR357W, strain rsc2, stronger effect = lower value 0.982 | locus YLR370C, strain arc18, stronger effect = lower value 0.961 | locus YLR384C, strain iki3, stronger effect = lower value 0.973 | locus YML120C, strain ndi1, stronger effect = lower value 0.998 | locus YMR058W, strain fet3, stronger effect = lower value 0.975 | locus YMR125W, strain sto1, stronger effect = lower value 0.958 | locus YMR129W, stronger effect = lower value 0.978 | locus YMR205C, strain PFK2, stronger effect = lower value 1.03 | locus YMR231W, strain pep5, stronger effect = lower value 0.968 | locus YNL071W, strain lat1, stronger effect = lower value 0.984 | locus YNL183C, strain NPR1, stronger effect = lower value 0.938 | locus YNL209W, strain ssb2, stronger effect = lower value 0.997 | locus YNL248C, strain rpa49, stronger effect = lower value 1.01 | locus YNL322C, strain KRE1 (second series), stronger effect = lower value 0.99 | locus YNR049C, strain mso1, stronger effect = lower value 0.978 | locus YOR001W, strain rrp6, stronger effect = lower value 0.922 | locus YOR070C, strain gyp1, stronger effect = lower value 0.988 | locus YOR080W, strain dia2, stronger effect = lower value 0.962 | locus YOR083W, strain WHI5, stronger effect = lower value 1.03 | locus YOR106W, strain vam3, stronger effect = lower value 1.04 | locus YOR231W, strain MKK1, stronger effect = lower value 0.982 | locus YOR265W, strain rbl2, stronger effect = lower value 0.976 | locus YOR270C, strain vph1, stronger effect = lower value 1.01 | locus YOR290C, strain snf2, stronger effect = lower value 1.03 | locus YPL051W, strain arl3, stronger effect = lower value 0.965 | locus YPL078C, strain atp4, stronger effect = lower value 1.03 | locus YPL106C, strain sse1, stronger effect = lower value 0.958 | locus YPL240C, strain hsp82, stronger effect = lower value 0.979 | locus YPL256C, strain CLN2, stronger effect = lower value 0.973
